Bioassay records as filed in PubChem BioAssay.
PfHsp90 set2: reduces growth (ATP signal) of yeast expressing P. falciparum Hsp90 | S. cerevisiae expressing PfHsp90, BacTiter-Glo ATP, 48 h; yeast lacking PDR1 and PDR3 efflux regulators | inhibition, % at 9.4 µM | 310,000 compounds, 0.32% hits | AID 504621;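 active = every replicate shows inhibition above about 80%, whatever the replicate mean, limit read from the data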;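 also: 0% = DMSO neutral controls and 100% = 20 µM radicicol positive controls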
ATG4B inh: inhibitors of human ATG4B cysteine protease | 340,000 compounds, 0.51% hits | inhibition, % at 8.33 µM | Q9Y4P1 | ATG4B cleavage of LC3-PLA2, NBD-HPC fluorescence, 1 h; in the data active = inhibition above about 40%
Target sequence (Q9Y4P1 whole entry, looked up): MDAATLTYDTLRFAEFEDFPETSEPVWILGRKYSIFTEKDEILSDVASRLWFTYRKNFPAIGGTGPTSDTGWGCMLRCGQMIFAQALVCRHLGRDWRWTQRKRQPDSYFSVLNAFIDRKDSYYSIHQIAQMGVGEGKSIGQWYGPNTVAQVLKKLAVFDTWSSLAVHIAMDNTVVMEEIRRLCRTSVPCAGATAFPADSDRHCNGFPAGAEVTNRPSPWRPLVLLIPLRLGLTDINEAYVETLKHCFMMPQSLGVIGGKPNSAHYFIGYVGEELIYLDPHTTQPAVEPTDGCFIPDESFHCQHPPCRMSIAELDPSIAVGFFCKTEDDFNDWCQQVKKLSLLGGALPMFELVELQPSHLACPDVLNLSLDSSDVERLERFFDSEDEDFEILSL
TIM10 inh: growth inhibitors of TIM10 yeast strain. AID 463195. inhibition, % at 10 µM. S. cerevisiae TIM10 strain growth, BacTiter-Glo luminescence, 24 h. 330,000 compounds, 1.4% hits;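 active = inhibition of 40% or more at the single tested concentration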;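 also: wild-type TIM10 isogenic control strain grown at permissive 25 °C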
SKKanGAS inh: inhibitors of SKKanGAS S. pyogenes growth in kanamycin (SK-promoter or general growth effect); BacTiter-Glo, 6 h; inhibition, % at 7.5 µM; 300,000 compounds, 1.3% hits; AID 1662;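 active = mean replicate score, as percent of positive control median, at least 50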;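 also: strain carries kanamycin resistance gene driven by streptokinase promoter and grows in 40 µg/ml kanamycin; loss of luminescence reflects streptokinase promoter inhibition or plain growth inhibition; 0% = median of DMSO wells and 100% = positive control at its reference dose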
tim23-1 inh: inhibits growth of tim23-1 mutant yeast; AID 463212; 330,000 compounds, 1.3% hits; inhibition, % at 20 µM; S. cerevisiae tim23-1 growth, BacTiter-Glo luminescence, 24 h;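 active = growth inhibition of the mutant yeast at or above 50%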;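 also: temperature-sensitive mutant grown at 25 °C; plate controls were DMSO-treated mutant yeast for no effect and medium wells lacking yeast for full effect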
tim10-1 inh: inhibits growth of tim10-1 mutant yeast. S. cerevisiae tim10-1 ts strain growth, BacTiter-Glo, 24 h. inhibition, % at 20 µM. 330,000 compounds, 2.2% hits. AID 463190;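 active = inhibition of at least 40%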;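 also: mutant grown at 25 °C; 0% = DMSO wells with yeast and 100% = wells holding no yeast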
tim10 confirm: TIM10 yeast growth inhibition, confirmed | shares compounds with TIM10 inh | S. cerevisiae tim10 strain growth, BacTiter-Glo luminescence, 24 h | inhibition, % at 10 µM | 4,600 compounds, 63% hits | AID 463215;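 active = inhibition of yeast growth at or above a set limit in either of two replicates at 10 µM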;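 also: this counterscreen used the strain with wild-type TIM10; 0% = yeast with DMSO and 100% = medium wells lacking yeast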
Starred values were filed as active, the others as inactive; . = not tested or not shown. Rows were chosen to be rich in hits. Some 4.7% of all compounds tested hit in one or more screens of this group.

SMILES	PfHsp90 set2	ATG4B inh	TIM10 inh	SKKanGAS inh	tim23-1 inh	tim10-1 inh	tim10 confirm
COc1ccc(NC(=O)COc2ccc3c(c2)OCO3)cc1	1.3	-12.4	2.0	1.6	4.0	-51.6	.
Cc1c(C(=O)NC(=S)Nc2ccccc2N2CCCC2)cccc1[N+](=O)[O-]	-9.4	6.3	42.1*	8.7	41.6	38.9	31.8*
O=C(CN1CCN(S(=O)(=O)c2ccccc2)CC1)Nc1cccc(C(F)(F)F)c1	56.7	-7.9	40.8*	-5.8	8.0	31.3	7.6
COc1ccc(C(=O)/C=C/c2ccc(OC)c(O)c2)c(F)c1	18.8	-1.3	17.8	-5.1	39.3	27.0	.
Cc1oc(/C=N/NS(=O)(=O)c2ccccc2)cc1Br	11.5	9.4	-32.1	2.4	12.8	-4.8	.
Cc1ccc(SCCC(=O)OC(C)C(=O)Nc2ccccc2)cc1 (stereo unspecified)	.	-4.3	-4.9	5.2	-3.3	2.3	.
Cn1c(=O)oc2cc(S(=O)(=O)N3CCC(C(=O)NCc4ccc(F)cc4)CC3)ccc21	7.1	-4.6	-0.3	-1.1	11.2	-0.5	.
CC(CC(=O)Nc1ccc(Cl)c([N+](=O)[O-])c1)c1ccccc1 (stereo unspecified)	-11.7	-1.0	42.3*	3.6	34.8	37.6	-13.9
Cc1ccc(NC(=O)NCCSc2ccc(C)cc2)cc1	10.8	20.9	-5.3	-8.1	6.4	-12.6	.
COc1ccc(CNS(=O)(=O)c2cc3c(cc2C)N(C)CCO3)cc1	-0.7	-6.2	5.2	-1.7	33.2	24.9	.
CC(C)(C)c1ccc(S(=O)(=O)NCc2ccccn2)cc1	-14.6	-11.2	-5.0	0.3	8.2	9.6	.
CCC(=O)Nc1cc(ON=C(C)C)cc([N+](=O)[O-])c1	10.2	10.5	.	-1.1	.	.	.
Cc1ccc(-n2c(=O)c3sccc3n(CC(=O)NC3CCCC3)c2=O)cc1	24.9	-20.7	-2.4	-1.9	-9.5	-10.1	.
O=C1C(O)=C(O)C(=O)c2ccccc21	-6.1	-15.0	9.6	.	-7.1	-13.8	.
COc1ccc(C(=O)O/N=C(\N)c2ccccn2)cc1	72.5	9.9	42.2*	4.3	48.8	34.2	35.8*
CCOc1ccc(NC(=S)Nc2cc(OC)c(Cl)cc2OC)cc1	-3.6	2.9	40.3*	-4.4	30.1	35.5	5.0
O=C(CCc1nc2ccccc2s1)Nc1ccccc1	1.5	-3.8	47.0*	1.3	37.2	11.7	0.5
CC(C)N(Cc1nc(-c2ccccc2)no1)C(=O)C(Cl)(Cl)Cl	.	5.8	40.9*	13.5	32.3	24.1	27.0
CC1=C(C(=O)O)N2C(=O)C(NC(=O)c3nn(C)c(C)c3Cl)C2SC1 (stereo unspecified)	-2.3	-4.5	3.4	-14.9	5.2	2.2	.
COc1ccc(-c2cc(C(=O)Nc3c(Cl)cc(Cl)cc3Cl)c3ccccc3n2)cc1OC	-22.2	4.6	23.0	3.3	4.4	20.5	.
O=C(c1cc2sccc2n1Cc1ccc(F)cc1)N1CCN(c2nc3ccccc3s2)CC1	3.8	-15.2	43.4*	23.1	26.2	31.7	19.1
COc1ccc(OC)c(S(=O)(=O)CC(=O)c2cc3ccc(OC)cc3oc2=O)c1	-35.1	5.0	9.4	10.5	38.3	29.8	.
Cc1ccc(C2=NC(=O)/C(=C/c3cc(O)c(O)c(Br)c3)S2)cc1	-11.1	13.3	-38.1	.	31.6	-7.9	.
COc1cc(C(=O)N(CCc2ccccc2)C2CC3CCC(C2)N3C)cc(OC)c1OC (stereo unspecified)	-0.1	-9.1	-9.7	0.0	-25.6	-25.5	.
COCC(=O)/C=C1\Sc2ccccc2N1C	3.2	-1.6	8.9	-8.4	12.3	10.1	.
SMILES	PfHsp90 set2	ATG4B inh	TIM10 inh	SKKanGAS inh	tim23-1 inh	tim10-1 inh	tim10 confirm
NS(=O)(=O)c1ccc(NC(=O)c2ccc(COc3ccccc3)o2)cc1	-12.6	-9.8	4.7	-8.2	-19.3	-14.3	.
CCOC(=O)c1ccc(-n2c(CCC(=O)O)ccc2-c2ccc(F)cc2)cc1	-21.8	7.8	19.1	11.6	40.1	33.4	.
CC(=O)Nc1cccc(-c2csc(Nc3ccc(C)cn3)n2)c1	-4.8	-12.2	16.8	-1.9	-12.9	1.6	.
Cc1ccc(NC(=S)N/N=C2/CCCCc3ccccc32)cc1	-95.5	0.5	45.0*	8.4	37.3	27.0	38.0*
CC(NC(=O)C1(c2cccs2)CCOCC1)c1ccccc1 (stereo unspecified)	-5.9	1.0	-1.6	-4.0	9.6	5.6	.
CC1CN(CC(O)COC(c2ccc(Cl)cc2)c2ccc(Cl)cc2)CC(C)O1 (stereo unspecified)	7.3	-14.2	45.5*	-2.9	35.5	32.1	39.6*
COC(=O)C1=C(C)N(c2ccc(Cl)cc2)/C(=C/c2cccs2)C1=O	1.5	0.3	47.4*	-4.3	37.4	31.6	-0.1
CCn1c(Cl)c(C=O)s/c1=N\S(=O)(=O)c1ccccc1	0.2	5.3	42.7*	-16.7	26.6	33.6	1.2
CCOC(=O)c1ccc(NC(=O)c2c(N)n(Cc3ccccc3)c(=O)[nH]c2=O)cc1	5.3	1.6	97.6*	-0.9	-11.5	-15.2	-16.2
COc1ccc(-c2c([C@H]3[C@@H]4C=CCC[C@@]4(C)C(=O)N3Cc3ccccc3)ccc3ccccc23)cc1OC	40.4	-3.3	18.6	30.7	35.5	29.1	.
O=[N+]([O-])c1ccc(Sc2n[nH]c(-c3ccccc3)n2)nc1	-40.9	-10.6	44.9*	-6.0	23.8	21.7	12.3
CCOC(=O)c1cc(C)n(-c2ccc(Cl)cc2)c1C	6.2	-1.7	13.4	-1.1	10.4	2.2	.
COC(=O)/C(=C/c1cccnc1)NC(=O)c1ccccc1	-36.2	2.0	7.4	-17.8	1.4	-7.1	.
COC(=O)Cc1ccc(NC(=S)NCCSc2ccc(C)cc2)cc1	7.9	-3.4	54.6*	-8.0	13.4	38.9	35.5*
C=CCn1c(SCC(=O)Nc2cc(NC(C)=O)ccc2OC)nnc1-c1ccccn1	-11.1	-7.8	5.2	8.4	-1.9	18.1	.
Cc1[nH]nc2ncc(C(=O)c3cc(Cl)cc(Cl)c3O)cc12	-29.9	-5.7	63.1*	23.4	43.0	34.2	30.6*
COc1cc(NC(=S)Nc2cccc(C)n2)cc(OC)c1OC	-7.3	-1.7	46.7*	-15.5	17.3	37.1	30.2*
N#CC(C#N)=C1C=CC=CN1/C(=C\c1ccccc1)C(=O)c1cccs1	-1.8	-8.2	42.6*	-0.4	20.6	37.3	17.6
O=C(Nc1ccc(Cl)cc1)c1ccc2c(=O)n3c(nc2c1)CCCCC3	.	-3.0	-1.4	18.6	-14.1	-6.2	.
CCc1ccccc1NC(=S)N(Cc1cccc(C)c1)c1cccnc1	-12.7	-8.2	-7.5	-0.3	6.9	15.7	.
Cc1cc(C)c(C(=O)C(C)OC(=O)Cn2cnc3c2c(=O)n(C)c(=O)n3C)cc1C (stereo unspecified)	-22.6	2.5	58.2*	-5.3	-7.3	-16.8	-33.4
S=C(Nc1ccccc1)Nc1cc(Cl)ccc1Oc1ccccc1	5.4	12.8	47.5*	13.7	45.9	35.1	-7.2
c1ccc2cc(CSCc3nc4ccccc4[nH]3)ccc2c1	28.7	-11.6	53.4*	24.3	47.5	35.3	-6.0
